From PubChem BioAssay (NCATS)
Results filed as inconclusive are left out. Calls of active or inactive are those of the source. Unless noted, the call rests on the fitted dose curve; in most records, active means well fitted curve in the direction sought with a large enough effect; inconclusive means small, poorly fitted or top-dose-only effect, or another doubt; inactive means no such curve, though single readings can be large; an effect the other way counts as inactive or inconclusive.

How the values were obtained:
[1] = target: Glucocorticoid receptor (Homo sapiens) (UniProt P04150); assay: qHTS assay for small molecule agonists of glucocorticoid receptor signaling (AID 588532; active means well fitted curve in the direction sought with a large enough effect in the signal ratio, with a control signal flat; the % refers to the signal ratio;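 further: 100% = dexamethasone at 0.1 µM and 0% = DMSO only wells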); conditions: HeLa MMTV-bla, beta-lactamase ratio, agonist, 18 h; stronger effect = higher value; percent of dexamethasone control, DMSO zero
Chain of Glucocorticoid receptor (Homo sapiens) (P04150 whole entry, looked up): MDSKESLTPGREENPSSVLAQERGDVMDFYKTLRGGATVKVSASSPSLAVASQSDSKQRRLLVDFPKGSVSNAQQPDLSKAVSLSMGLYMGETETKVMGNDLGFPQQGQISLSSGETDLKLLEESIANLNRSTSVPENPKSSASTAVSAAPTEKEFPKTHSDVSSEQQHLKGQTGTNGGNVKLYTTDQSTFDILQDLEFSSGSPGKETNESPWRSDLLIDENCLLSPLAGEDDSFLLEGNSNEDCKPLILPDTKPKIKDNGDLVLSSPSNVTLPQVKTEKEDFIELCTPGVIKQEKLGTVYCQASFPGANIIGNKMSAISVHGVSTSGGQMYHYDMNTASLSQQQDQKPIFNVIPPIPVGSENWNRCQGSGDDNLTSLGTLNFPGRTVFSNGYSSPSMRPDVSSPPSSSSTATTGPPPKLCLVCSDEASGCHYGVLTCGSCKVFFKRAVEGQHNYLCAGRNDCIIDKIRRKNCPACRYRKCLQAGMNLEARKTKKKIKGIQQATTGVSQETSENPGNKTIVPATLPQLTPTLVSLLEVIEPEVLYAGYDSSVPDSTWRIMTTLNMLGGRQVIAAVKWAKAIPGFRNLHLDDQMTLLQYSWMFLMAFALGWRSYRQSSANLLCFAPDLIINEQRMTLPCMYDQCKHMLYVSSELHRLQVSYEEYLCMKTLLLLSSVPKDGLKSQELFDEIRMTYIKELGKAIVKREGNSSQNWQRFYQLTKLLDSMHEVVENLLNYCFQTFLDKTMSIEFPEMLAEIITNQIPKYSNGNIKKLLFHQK
Outline: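 MMTV-bla HeLa, beta-lactamase reporter; medium with 1% charcoal/dextran-stripped FBS; cpds up to 92 uM, 18 h, 37 C; CCF4 readout 460/530 nm; Hill fit → EC50, efficacy vs 0.1 uM dexamethasone = 100%.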

[2] = qHTS assay for small molecule antagonists of peroxisome proliferator-activated receptor delta signaling (AID 588535); conditions: HEK293T PPARd-UAS-bla, beta-lactamase FRET ratio, 18 h; 460 nm channel;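 further: cells co-treated with a PPAR-delta agonist as stimulator during compound exposure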
Outline: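 Inhibition of PPAR-delta response element-driven beta-lactamase expression is measured in HEK293T cells exposed to a compound titration series for 18 hrs at 37 C. Half-maximal inhibition comes from Hill equation fitting.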

[3] = qHTS assay for small molecule agonists of retinoid X receptor alpha signaling (AID 588544; calls by dose curve; further: potency means the concentration at half of the fitted maximal effect;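 on activation: 0% = DMSO basal wells and 100% = reference agonist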); conditions: HEK293T RXRa-UAS-bla, beta-lactamase reporter, 18 h; 530 nm emission
[4] = target: Retinoic acid receptor RXR-alpha (Homo sapiens) (UniProt P19793); assay: as above; conditions: HEK293T RXRa-UAS-bla, beta-lactamase reporter, 18 h; series mostly up to 76.7 µM
Chain of Retinoic acid receptor RXR-alpha (Homo sapiens) (P19793 whole entry, looked up): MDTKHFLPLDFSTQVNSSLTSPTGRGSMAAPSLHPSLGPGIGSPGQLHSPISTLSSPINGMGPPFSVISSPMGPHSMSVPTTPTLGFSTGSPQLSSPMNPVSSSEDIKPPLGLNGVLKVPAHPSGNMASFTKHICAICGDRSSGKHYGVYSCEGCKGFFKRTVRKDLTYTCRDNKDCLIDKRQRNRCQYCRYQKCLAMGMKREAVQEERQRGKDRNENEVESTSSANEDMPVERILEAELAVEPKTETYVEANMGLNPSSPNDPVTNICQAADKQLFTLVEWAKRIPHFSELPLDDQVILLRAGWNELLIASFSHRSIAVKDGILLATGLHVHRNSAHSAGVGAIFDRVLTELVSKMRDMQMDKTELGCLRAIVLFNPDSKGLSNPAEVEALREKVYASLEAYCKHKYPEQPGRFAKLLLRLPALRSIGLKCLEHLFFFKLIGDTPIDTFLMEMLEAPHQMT

[5] = target: Thyroid hormone receptor beta (Homo sapiens) (UniProt P10828); assay: qHTS assay for small molecule agonists of thyroid hormone receptor beta signaling (AID 588545; calls by dose curve;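 further: 0% = DMSO only and 100% = 10 nM T3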); conditions: TR-UAS-bla GripTite HEK 293, beta-lactamase ratio, agonist mode, 18 h; series mostly up to 76.7 µM
Chain of Thyroid hormone receptor beta (Homo sapiens) (P10828 whole entry, looked up): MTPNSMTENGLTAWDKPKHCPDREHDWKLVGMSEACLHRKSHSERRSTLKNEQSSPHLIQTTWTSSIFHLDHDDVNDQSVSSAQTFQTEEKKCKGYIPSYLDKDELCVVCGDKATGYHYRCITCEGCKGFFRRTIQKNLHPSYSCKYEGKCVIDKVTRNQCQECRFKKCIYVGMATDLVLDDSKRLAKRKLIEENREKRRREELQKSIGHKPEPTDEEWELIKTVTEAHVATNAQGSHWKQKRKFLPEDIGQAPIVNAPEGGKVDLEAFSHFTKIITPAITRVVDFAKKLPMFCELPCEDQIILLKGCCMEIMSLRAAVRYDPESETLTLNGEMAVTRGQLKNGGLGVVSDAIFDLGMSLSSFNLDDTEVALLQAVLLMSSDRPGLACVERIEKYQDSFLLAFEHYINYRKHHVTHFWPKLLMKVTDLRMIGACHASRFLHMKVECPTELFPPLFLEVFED
Outline: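 Efficacy and EC50 values derive from Hill fits of qHTS titration data, normalized to 10 nM T3 and DMSO-only wells. HEK 293 reporter cells were stimulated for 18 hrs at 37 C, with beta-lactamase activity measured by CCF4 fluorescence.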

[6] = qHTS assay for small molecule antagonists of retinoid X receptor alpha signaling (AID 588546; active means well fitted inhibition curve with a large enough effect in the signal ratio, with a control signal flat, not every such curve was filed as active; the % refers to the signal ratio;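 further: cells stimulated with 9-cis-retinoic acid as agonist; on the % scale 0 is the no-effect control and ±100 the full control effect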); conditions: HEK293T RXRa-UAS-bla, beta-lactamase ratio, antagonist mode; measured here: W530 green channel, cytotoxicity proxy
Outline: (§1)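 Beta-lactamase reporter inhibition, read as CCF4 fluorescence ratio (ex 405, em 460/530 nm) after 2 h at RT. HEK293T UAS-bla cells, 2500/well, were stimulated with 9-cis-RA at 500 or 100 nM final alongside test compound for 18 h at 37 C.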

[7] = target: Retinoic acid receptor RXR-alpha (Homo sapiens) (UniProt P19793); assay: as above; conditions: HEK293T RXRa-UAS-bla, beta-lactamase ratio, antagonist mode
Outline: as §1

[8] = target: Thyroid hormone receptor beta (Homo sapiens) (UniProt P10828); assay: qHTS assay for small molecule antagonists of thyroid hormone receptor beta signaling (AID 588547; active means well fitted inhibition curve with a large enough effect in the signal ratio, with a control signal flat, not every such curve was filed as active; the % refers to the signal ratio;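 further: cells stimulated with 0.4 nM T3 agonist during compound exposure; on the % scale 0 is the no-effect control and ±100 the full control effect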); conditions: TR-UAS-bla HEK293, beta-lactamase ratio, antagonist mode, 18 h
Outline: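 TR-UAS-bla GripTite HEK293 cells in 2% charcoal/dextran FBS medium were preincubated 4 h at 37 C, given compound (0.59 nM to 92 uM) plus 0.4 nM T3 (final) for 18 h, then CCF4 for 2 h at RT; Hill fit gave IC50.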

[9] = qHTS assay for small molecule activators of the nuclear factor-kappa B (NF-kB) signaling pathway (AID 651749; active means well fitted activation curve with a large enough effect in the signal ratio; the % refers to the signal ratio; further: % of control where 0% means no effect); conditions: NF-kB-bla ME-180 cells, beta-lactamase FRET ratio, 16 h; activation: stronger effect = higher value
Outline: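 Human ME-180 cervical cells with an NF-kB-bla construct; compounds added via 23 nL pin transfer, DMSO as vehicle; incubation 16 hr. Reporter activity measured by FRET disruption.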

[10] = qHTS assay for environmental chemicals that activate the Aryl hydrocarbon Receptor (AhR) signaling pathway (AID 651777); conditions: 1A2-DRE human hepatoma cells, luciferase, 24 h; activation: stronger effect = higher value; further: nearly all actives have a fitted effect of over 15% in size; further: potency means the concentration at half of the fitted maximal effect; on activation: % of control where 0% means no effect
Outline: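 Induction of CYP1A2 transcription through AhR is detected by luciferase in 1A2-DRE hepatoma cells. Compounds or DMSO act for 24 hr at 37 C before a 30 min One-Glo step at room temperature.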

[11] = target: Peroxisome proliferator-activated receptor alpha (Homo sapiens) (UniProt Q07869); assay: qHTS assay for small molecule agonists of the peroxisome proliferator-activated receptor alpha (PPARalpha) signaling pathway (AID 651778); conditions: PathHunter PPARalpha complementation, chemiluminescence, 6 h; max response: stronger effect = higher value; further: % of control where 0% means no effect
Chain of Peroxisome proliferator-activated receptor alpha (Homo sapiens) (Q07869 whole entry, looked up): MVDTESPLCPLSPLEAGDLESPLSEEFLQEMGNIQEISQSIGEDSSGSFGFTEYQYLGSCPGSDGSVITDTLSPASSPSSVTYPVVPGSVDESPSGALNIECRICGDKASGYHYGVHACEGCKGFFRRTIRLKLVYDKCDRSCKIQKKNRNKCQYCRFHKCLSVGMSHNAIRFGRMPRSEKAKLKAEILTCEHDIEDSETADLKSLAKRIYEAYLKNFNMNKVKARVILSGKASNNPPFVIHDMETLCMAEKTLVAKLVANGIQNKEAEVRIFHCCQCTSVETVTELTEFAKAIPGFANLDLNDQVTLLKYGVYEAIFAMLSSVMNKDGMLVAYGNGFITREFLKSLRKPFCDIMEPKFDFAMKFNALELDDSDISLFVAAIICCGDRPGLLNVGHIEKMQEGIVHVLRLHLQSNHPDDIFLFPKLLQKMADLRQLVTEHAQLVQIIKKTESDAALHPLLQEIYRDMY
Outline: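 Cells plated at 2,000/well and held overnight at 37 C, 5% CO2, then compound added by pin tool for 6 hr; after PathHunter detection reagent and 60 min at room temperature, chemiluminescence from enzyme complementation was read.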

[12] = qHTS assay for small molecule agonists of the antioxidant response element (ARE) signaling pathway measured by Nrf2-dependant transcriptional activity - cell viability counter screen (AID 720653; active means well fitted curve in the direction sought with a large enough effect in the repeat runs; an effect the other way counts as inactive or inconclusive; further: on the % scale 0 is the no-effect control and ±100 the full control effect); conditions: ARE-bla HepG2 viability, CellTiter-Glo ATP luminescence, 16 h; max response: stronger effect = lower value
Outline: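 ARE-bla HepG2 cells (2,000/well) rested 5 hrs at 37C/5% CO2, then exposed to compounds in DMSO for 16 hrs. Viability was read in the same wells as intracellular ATP by luminescence, 30 min at room temperature after reagent addition.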

[13] = qHTS assay for cell viability of HEK293 cells (AID 743288); conditions: ATP luminescence (CellTiter-Glo), 18 h; max response: stronger effect = lower value; further: on the % scale 0 is the no-effect control and ±100 the full control effect; nearly all actives have a fitted effect of over 50% in size
Outline: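 After 18 h compound exposure at 37 C, parental HEK293 cells (2,000/well) are lysed with CellTiter-Glo and luminescence is read following 30 min at room temperature.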

[14] = qHTS assay for cell viability of the p53RE-bla HCT-116 cell line (AID 743292); conditions: p53RE-bla HCT-116 viability, ATP luminescence, 16 h; series mostly up to 95 µM; further: on the % scale 0 is the no-effect control and ±100 the full control effect; nearly all actives have a fitted effect of over 55% in size
Outline: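 In this qHTS counter-screen, metabolically competent p53RE-bla HCT-116 cells were counted via their ATP content. Compounds were applied for 16 h at 37 C and luciferase-coupled luminescence was measured.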

[15] = target: Nuclear receptor subfamily 1 group I member 2 (Rattus norvegicus) (UniProt Q9R1A7); assay: qHTS assay for small molecule activators of the rat pregnane X receptor (rPXR) signaling pathway (AID 651751; call rule not given here; further: 0% is about no effect); conditions: rPXR reporter cells, luciferase (One-Glo), 24 h
Chain of Nuclear receptor subfamily 1 group I member 2 (Rattus norvegicus) (Q9R1A7 whole entry, looked up): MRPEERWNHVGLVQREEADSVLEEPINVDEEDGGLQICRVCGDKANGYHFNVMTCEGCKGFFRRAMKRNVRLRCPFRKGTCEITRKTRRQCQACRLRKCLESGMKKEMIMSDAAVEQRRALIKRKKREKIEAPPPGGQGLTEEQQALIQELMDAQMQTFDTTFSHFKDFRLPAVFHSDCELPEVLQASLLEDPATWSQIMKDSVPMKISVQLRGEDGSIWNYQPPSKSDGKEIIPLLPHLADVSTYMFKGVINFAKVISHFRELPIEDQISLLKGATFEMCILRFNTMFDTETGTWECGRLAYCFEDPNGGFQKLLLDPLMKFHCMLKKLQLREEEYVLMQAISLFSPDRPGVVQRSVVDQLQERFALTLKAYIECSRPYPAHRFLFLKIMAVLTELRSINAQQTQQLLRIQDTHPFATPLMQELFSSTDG

[16] = qHTS assay for small molecule agonists of the antioxidant response element (ARE) signaling pathway measured by Nrf2-dependant transcriptional activity (AID 720636; active means well fitted curve in the direction sought with a large enough effect in the repeat runs; an effect the other way counts as inactive or inconclusive; further: potency means the concentration at half of the fitted maximal effect;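 on activation: HepG2 cells with an ARE-driven luciferase reporter; % of control where 0% means no effect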); conditions: ARE-luc HepG2, Nrf2 luciferase reporter, 16 h; series mostly up to 92.4 µM
Outline: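 We exposed ARE-luc HepG2 cells, seeded in assay medium with 1% dialyzed FBS and allowed 6 hr to adhere, to test compounds overnight (16 hr, 37 C) before measuring luciferase with ONE-Glo.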

[17] = target: Peroxisome proliferator-activated receptor gamma (Homo sapiens) (UniProt P37231); assay: qHTS assay for small molecule agonists of peroxisome proliferator-activated receptor gamma signaling (AID 588536; active means well fitted curve in the direction sought with a large enough effect in the signal ratio, with a control signal flat, not every such curve was filed as active; the % refers to the signal ratio;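 further: 0% = DMSO basal wells and 100% = rosiglitazone at 2 µM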); conditions: HEK293 PPARg-UAS-bla, beta-lactamase ratio, 16 h, percent of rosiglitazone response, DMSO as zero; series mostly up to 76.7 µM
Chain of Peroxisome proliferator-activated receptor gamma (Homo sapiens) (P37231 whole entry, looked up): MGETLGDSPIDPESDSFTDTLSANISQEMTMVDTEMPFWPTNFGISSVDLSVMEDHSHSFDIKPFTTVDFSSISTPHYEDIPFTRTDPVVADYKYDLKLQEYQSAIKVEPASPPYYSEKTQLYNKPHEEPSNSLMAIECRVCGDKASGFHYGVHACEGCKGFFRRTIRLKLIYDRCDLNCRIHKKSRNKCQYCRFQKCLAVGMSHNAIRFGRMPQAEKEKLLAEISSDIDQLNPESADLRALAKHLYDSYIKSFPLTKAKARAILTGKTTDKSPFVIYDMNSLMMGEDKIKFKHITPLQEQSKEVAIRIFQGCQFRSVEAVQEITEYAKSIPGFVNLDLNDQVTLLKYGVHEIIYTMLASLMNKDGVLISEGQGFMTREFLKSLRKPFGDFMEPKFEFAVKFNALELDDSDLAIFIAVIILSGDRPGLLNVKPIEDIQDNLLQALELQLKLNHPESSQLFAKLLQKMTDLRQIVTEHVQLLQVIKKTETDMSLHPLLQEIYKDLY
Outline: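 This is an agonist-mode beta-lactamase reporter assay in HEK293 PPAR-gamma-UAS-bla cells with 1% charcoal/dextran FBS. Compound titrations ran 16 h at 37 C before CCF4 detection. EC50 and efficacy are Hill fits scaled to 2 uM rosiglitazone (100%) and DMSO basal.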

[18] = target: Peroxisome proliferator-activated receptor gamma (Homo sapiens) (UniProt P37231); assay: qHTS assay for small molecule antagonists of peroxisome proliferator-activated receptor gamma signaling (AID 588537; active means well fitted inhibition curve with a large enough effect in the signal ratio, with a control signal flat, not every such curve was filed as active; the % refers to the signal ratio;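 further: reporter cells co-stimulated with 50 nM rosiglitazone agonist during compound treatment; % of control where 0% means no effect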); conditions: HEK293 PPARg-UAS-bla, beta-lactamase ratio, antagonist mode; series mostly up to 76.8 µM
Outline: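 Compounds are tested as concentration series for inhibition of rosiglitazone-driven (50 nM) reporter expression in GeneBLAzer PPAR-gamma-UAS-bla HEK293 cells. After 16 h at 37 C, CCF4 substrate is added for 2 h at room temperature and blue/green fluorescence is measured.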

[19] = qHTS assay for small molecule activators of the human pregnane X receptor (PXR) signaling pathway (AID 720659; call rule not given here; further: 0% is about no effect); conditions: DPX-2 HepG2 CYP3A4-luciferase, 24 h; series mostly up to 92.3 µM
[20] = qHTS assay for small molecule activators of the p53 signaling pathway (AID 651743; active means well fitted activation curve with a large enough effect in the signal ratio, not every such curve was filed as active; the % refers to the signal ratio; further: % of control where 0% means no effect); conditions: HCT-116 p53RE-bla, beta-lactamase FRET ratio, 16 h; activation: stronger effect = higher value
Outline: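 Agonist-mode quantitative HTS in HCT-116 cells carrying a p53-response-element beta-lactamase reporter; 16 h compound treatment at 37 C, then FRET substrate loading for 2 h at room temperature and fluorescence read.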

Cc1ccc(N=Nc2c(O)ccc3ccccc23)c([N+](=O)[O-])c1
39.9%: max response [2]
active: Potency [10] 17.8 µM
inactive: activation [1] -1.07% | Potency [4] | Potency [5] | max response [7] -0.783% | activity change % (negative = inhibition) [8] -2.29% | activation [9] -0.237% | max response [11] 0.597% | max response [12] -11.8% | max response [13] -2.16% | Potency [14] | max response [15] 5.08%
-4.75%: max response [6]
-14.3%: max response [3]

CC(C)CCCCCCc1ccc(OCCOCCO)cc1
-48.7%: max response [3]
inactive: activation [10] -9.42% | Potency [16] | max response [12] -4.66% | max response [15] -16.1%
active: Potency [4] 3.55 µM

Cc1ccc(C(C)(C)C)c(O)c1
inactive: outcome [17] | Potency [18] | Potency [4] | Potency [5] | max response [7] -3.16% | activation [9] 0.363% | activation [10] 1.48% | max response [11] -0.656% | Potency [16] | max response [12] 6.52% | max response [13] -6.81% | Potency [14] | max response [15] 1.73%
-16%: max response [6]
-12.1%: max response [3]

CSC(=O)c1cccc2nnsc12
-10.7%: max response [6]
21.6%: max response [2]
inactive: activation [1] -11.5% | outcome [17] | Potency [18] | Potency [4] | Potency [5] | max response [7] 12.7% | activation [10] 0.806% | max response [11] -3.32% | Potency [16] | max response [12] 15.6% | max response [13] 3.92% | outcome [19]
-10.1%: max response [3]

Oc1ccc2ccccc2c1N=Nc1ccccc1
-13.8%: max response [6]
inactive: outcome [17] | Potency [5] | max response [7] -15.2% | activation [9] 0.732% | max response [11] 0.672% | max response [13] -20.8% | Potency [14] | max response [15] 5.24%
active: Potency [16] 9.69 µM

CCCCCCCCCCCCCCCCN(C)C
inactive: activation [1] -11.7% | Potency [4] | Potency [5] | max response [7] -24.8% | activation [20] -1.17% | activation [10] 0.752% | max response [11] -0.399% | Potency [16] | max response [12] -13% | max response [13] -6.67% | Potency [14] | max response [15] 2.85% | outcome [19]
-18.2%: max response [3]
-16.5%: max response [2]
-9.65%: max response [6]

O=C(O)c1cccc(C(=O)O)c1
-13%: max response [3]
inactive: activation [1] -2.7% | outcome [17] | Potency [18] | Potency [4] | Potency [5] | max response [7] -3.25% | activity change % (negative = inhibition) [8] 17% | activation [10] -2.6% | max response [11] -0.8% | Potency [16] | max response [12] -9.16% | max response [13] -0.837% | Potency [14] | max response [15] 0.205% | outcome [19]
-5.27%: max response [6]
-2.92%: max response [2]

CCCCCCCCCCCCO
-12.2%: max response [3]
inactive: outcome [17] | Potency [18] | Potency [4] | Potency [5] | max response [7] 8.28% | activity change % (negative = inhibition) [8] -1.52% | activation [20] -3.58% | activation [10] 2.81% | max response [11] -0.593% | Potency [16] | max response [12] -4.36% | max response [13] -11.9% | Potency [14] | max response [15] 1.35% | outcome [19]
-2.04%: max response [6]
3.59%: max response [2]

C=C(C)C(=O)OCCC[Si](OC)(OC)OC
-14.5%: max response [3]
inactive: outcome [17] | Potency [18] | Potency [4] | Potency [5] | max response [7] -21.4% | activity change % (negative = inhibition) [8] 2.39% | activation [9] -3.72% | activation [10] -2.37% | max response [11] -1.45% | Potency [16] | max response [12] -0.904% | max response [13] -1.87% | max response [15] -1.68%
51.6%: max response [2]
-3.97%: max response [6]

O=S(=O)(O)c1cc(S(=O)(=O)O)c2c(N=Nc3ccccc3)c(O)ccc2c1
-6.55%: max response [3]
-19.3%: max response [2]
inactive: Potency [4] | Potency [5] | activity change % (negative = inhibition) [8] -8.36% | activation [20] -0.0659% | activation [9] 1.12% | activation [10] 0.18% | max response [11] -5.78% | Potency [16] | max response [12] -9.68% | max response [13] -12.7% | Potency [14] | max response [15] 3.04%

CCCCCCCCC(=O)O
inactive: activation [1] 1.63% | Potency [4] | max response [7] -41.9% | activity change % (negative = inhibition) [8] 3.07% | activation [20] 4.29% | activation [10] 2.74% | max response [11] 1.35% | Potency [16] | max response [12] -7.02% | max response [13] -14.6% | Potency [14] | max response [15] -1.4% | outcome [19]
-8.04%: max response [6]
-21.9%: max response [3]
-26.9%: max response [2]

CC1(C)C(C=C(Cl)Cl)[C@H]1C(=O)OCc1cccc(Oc2ccccc2)c1 (some centres undefined)
inactive: max response [7] -0.468% | activity change % (negative = inhibition) [8] 5.41% | activation [20] -1.46% | max response [11] -1.89% | max response [12] -12.3% | max response [13] -12.9% | Potency [14]
-16.1%: max response [6]
35.5%: max response [2]

CCCCCCCCCCCCCCO
inactive: outcome [17] | Potency [4] | Potency [5] | max response [7] 6.98% | activity change % (negative = inhibition) [8] 8.79% | activation [20] -1.8% | activation [9] 0.681% | activation [10] 0.688% | max response [11] 6.84% | max response [12] 4.22% | max response [13] -0.0211% | Potency [14] | max response [15] 0.238% | outcome [19]
-4.48%: max response [3]
-1.57%: max response [6]
